Reference: PubChem BioAssay AID1863 (Southern Research Specialized Biocontainment Screening …, 2009)
The campaign covered roughly 300,000 compounds. About 480 (0.16%) were called active. Only a sample is shown. Measured potencies and affinities stand elsewhere. A number with no mark means an inactive call.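 How the source made its calls: active means inhibition over 29.93%, a cutoff 3 SD above the screen mean, later confirmed by dose response; inconclusive means inhibition over 29.93% but no dose response follow-up; inactive means inhibition at most 29.93% or unconfirmed.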

experiment: PhoP-dependent GFP reporter repression – Salmonella Typhimurium, primary screen (AID 1863);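 further: 0% = low Mg2+ inducing control and 100% = high Mg2+ repressing control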; details: S. Typhimurium PhoP-regulated promoter GFP reporter, 4 h; at 50 µM; stronger effect = higher value

| SMILES | inhibition [%] |
| --- | --- |
| COc1ccc(N2CCN(c3nc4c(C)cccn4c(=O)c3/C=C(\C#N)C(N)=O)CC2)cc1 | 0.07 |
| COc1cc(Cl)ccc1OCc1cc(C(=O)N2CCC(N(C)C)C2)no1 (configuration not stated) | 4.49 |
| CN1CCN(Cc2cc(COCc3ccccc3)c3cccnc3c2O)CC1 | 21 |
| O=[N+]([O-])c1cc(CN2CCN(c3ccccc3)CC2)c(O)c2ncccc12 | 14 |
| Oc1c(CN2CCCCC2)cc(Br)c2cccnc12 | -2.58 |
| COCc1cc(CN2CCCC2)c(O)c2ncccc12 | 0.6 |
| O=[N+]([O-])c1cccc2c(N3CCOCC3)ccnc12 | -2.73 |
| O=C(Oc1c(CN2CCOCC2)cc(Cl)c2cccnc12)c1ccccc1Cl | 13.4 |
| O=C(COC(=O)c1cc[n+]([O-])cc1)Nc1c(Cl)cccc1C(F)(F)F | 0.58 |
| Cc1occc1-c1nnc(SCCNCCO)o1 | -0.93 |
| CCn1ccnc1[C@@H]1C[C@H]2CN(Cc3cccc(Cl)c3)C(=O)[C@]23CCCN13 | 3.68 |
| CCN1C(=O)CSc2ccc(C(=O)NCc3ccc(OC)cc3)cc21 | -1.69 |
| COc1ccc(S(=O)(=O)NN=C2CCCC2)cc1 | 1.9 |
| O=C(c1oc(=O)c2ccccc2c1-c1ccccc1)N1CCC(O)CC1 | 18.1 |
| CCOc1ccccc1N1CCN(CC(=O)Nc2ncc(C)s2)CC1 | -2.9 |
| Oc1c(Br)cc(Br)cc1C=NCc1ccc(F)cc1 | 10.4 |
| Oc1cccc(/C=N/N=C/c2cccc(O)c2O)c1O | 16.2 |
| Oc1cccc(C=NCc2ccccc2)c1 | 4.18 |
| O=C(Cc1ccccc1)N/N=C/c1cc(Br)cc(Br)c1O | -8.98 |
| CCOc1ccccc1N(CC(=O)N/N=C(\C)c1cccc(Br)c1)S(C)(=O)=O | -0.46 |
| CC(C)C[C@H](NC(=O)c1[nH]cnc1C(=O)N[C@H](C)c1ccccc1)C(=O)OC(C)(C)C | -2.19 |
| CCCCCCCCOC(=O)C[N+](C)(C)C/C=C(/C)Cl | 2.02 |
| CCCCCCCCCCCCOC(=O)C[N+](C)(C)C | 0.96 |
| Cc1cc(C(=O)NCCN2CCOCC2)ccc1[N+](=O)[O-] | -2.2 |
| Nc1nc(-c2ccccn2)nc(N)c1Cc1ccc(Cl)cc1Cl | 3.01 |
| Cc1nc(N)c(Cc2ccccc2F)c(N)n1 | 2.15 |
| COc1ccc(C(=O)NCC(=O)N2CCN(c3ccccc3)CC2)cc1 | -3.55 |
